Results taken from PubChem BioAssay AID1159580 (chemical genetic matrix, 2015).
Screen size: about 5,500 compounds; about 2,000 (36%) were called active. Inconclusive results (about 18%) are left out. Cut-off read from the data, not from the text of the source: active = normalized growth mostly below about 0.91 (no sharp cut-off); inconclusive = no clear call, values can overlap the other calls; inactive = mostly above about 0.92. The list shows a part of the results.

Assay: chemical genetic growth profiling, strain panel (AID 1159580);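 note: tested at 20 µM; growth read once vehicle control cultures reached saturation at 30 °C; 1 = growth at the plate median or of vehicle wells; lower values mean less growth of the strain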
Conditions: growth OD
[1] = S. cerevisiae deletion strains, locus YAL013W, strain DEP1, active compounds read low
[2] = S. cerevisiae deletion strains, locus YBR229C, strain ROT2, active compounds read low
[3] = S. cerevisiae deletion strains, locus YCL061C, strain MRC1, active compounds read low
[4] = S. cerevisiae deletion strains, locus YDL101C, strain DUN1, active compounds read low
[5] = S. cerevisiae deletion strains, locus YDL134C, strain PPH21, active compounds read low
[6] = S. cerevisiae deletion strains, locus YDR150W, strain NUM1, active compounds read low
[7] = S. cerevisiae deletion strains, locus YEL061C, strain CIN8, active compounds read low
[8] = S. cerevisiae deletion strains, locus YGR078C, strain PAC10, active compounds read low
[9] = S. cerevisiae deletion strains, locus YHR030C, strain SLT2, active compounds read low
[10] = S. cerevisiae deletion strains, locus YHR087W, strain rtc3, active compounds read low
[11] = S. cerevisiae deletion strains, locus YJR043C, strain POL32, active compounds read low
[12] = S. cerevisiae deletion strains, locus YJR075W, strain HOC1, active compounds read low
[13] = S. cerevisiae deletion strains, locus YLR039C, strain RIC1, active compounds read low
[14] = S. cerevisiae deletion strains, locus YLR058C, strain SHM2 (second series), active compounds read low
[15] = S. cerevisiae deletion strains, locus YLR085C, strain ARP6, active compounds read low
[16] = S. cerevisiae deletion strains, locus YLR262C, strain YPT6, active compounds read low
[17] = S. cerevisiae deletion strains, locus YML094W, strain GIM5, active compounds read low
[18] = S. cerevisiae deletion strains, locus YMR219W, strain ESC1, active compounds read low
[19] = S. cerevisiae deletion strains, locus YMR263W, strain SAP30, active compounds read low
[20] = S. cerevisiae deletion strains, locus YNL153C, strain GIM3, active compounds read low
[21] = S. cerevisiae deletion strains, locus YNL298W, strain CLA4 (second series), active compounds read low
[22] = S. cerevisiae deletion strains, locus YNL322C, strain KRE1, active compounds read low
[23] = S. cerevisiae deletion strains, locus YNR030W, strain Alg12, active compounds read low
[24] = S. cerevisiae deletion strains, locus YOL006C, strain TOP1, active compounds read low
[25] = S. cerevisiae deletion strains, locus YPL055C, strain LGE1, active compounds read low
[26] = S. cerevisiae deletion strains, locus YPL241C, strain CIN2, active compounds read low
[27] = S. cerevisiae deletion strains, locus YPR135W, strain CTF4, active compounds read low
[28] = S. cerevisiae deletion strains, locus YKL190W, strain CNB1, active compounds read low
[29] = S. cerevisiae strains, strain wild type, active compounds read low

Measured: normalized growth

CC(C)(C)C(=O)N1CCN(c2ncccc2C(F)(F)F)CC1
inactive: [1] 0.988 | [2] 0.983 | [3] 0.998 | [4] 0.977 | [5] 0.967 | [6] 0.983 | [7] 0.96 | [8] 0.979 | [9] 0.853 | [10] 0.973 | [11] 0.997 | [12] 0.983 | [13] 0.914 | [14] 0.989 | [15] 0.941 | [16] 0.865 | [17] 0.939 | [18] 0.99 | [19] 1.02 | [20] 0.992 | [21] 0.966 | [22] 0.974 | [23] 0.963 | [24] 0.871 | [25] 0.959 | [26] 0.999 | [27] 0.787

Cc1onc(-c2c(Cl)cccc2Cl)c1C(=O)N1CCN(c2ncccc2C(F)(F)F)CC1
inactive: [1] 1.01 | [2] 1 | [4] 1.03 | [5] 0.988 | [6] 0.997 | [7] 1.03 | [8] 1 | [9] 0.908 | [10] 1 | S. cerevisiae deletion strains, locus YJL187C, strain SWE1, active compounds read low 0.992 | [11] 0.966 | [12] 0.999 | [28] 1 | [13] 0.99 | [14] 0.983 | [15] 0.921 | [16] 0.964 | [17] 1.11 | [18] 0.991 | [19] 0.977 | S. cerevisiae deletion strains, locus YNL128W, strain TEP1, active compounds read low 1 | [20] 1 | [21] 0.997 | [22] 0.994 | [23] 0.966 | [24] 0.934 | [25] 1.06 | [26] 0.99 | [27] 1.08 | [29] 0.972

N/C(=N/OS(=O)(=O)c1ccc(Cl)cc1)c1ccc(C(F)(F)F)cc1
inactive: [1] 0.957 | [2] 0.978 | [3] 0.946 | [4] 0.958 | [5] 0.978 | [6] 0.96 | [7] 0.997 | [8] 0.971 | [9] 0.915 | [10] 1.01 | [11] 0.97 | [12] 0.955 | [28] 0.981 | [13] 0.969 | [14] 0.976 | [15] 0.968 | [16] 0.999 | [17] 0.985 | [18] 0.99 | [19] 0.991 | [20] 0.976 | [21] 0.943 | [22] 0.967 | [23] 0.971 | [24] 0.897 | [25] 1.02 | [26] 0.965 | [27] 0.847 | [29] 0.973
